Measured values taken from ChEMBL document CHEMBL3988442, “University of Dundee, Small-Polar-MMV Screening Library” (2021).
Screen size: about 67,000 compounds; about 300 (0.45%) showed an effect of 50% or more. For the sample, strong results were picked, then their nearest neighbours and some compounds at random.

What follows are molecules tested against Polyketide synthase Pks13 (Mycobacterium tuberculosis (strain ATCC 25618 / H37Rv)) (UniProt I6X8D2) (assay: Mycobacterium tuberculosis Polyketide synthase 13 Thioesterase (PKS13)). Conditions: 30 µM.
Chain of Polyketide synthase Pks13 (Mycobacterium tuberculosis (strain ATCC 25618 / H37Rv)) (I6X8D2 whole entry): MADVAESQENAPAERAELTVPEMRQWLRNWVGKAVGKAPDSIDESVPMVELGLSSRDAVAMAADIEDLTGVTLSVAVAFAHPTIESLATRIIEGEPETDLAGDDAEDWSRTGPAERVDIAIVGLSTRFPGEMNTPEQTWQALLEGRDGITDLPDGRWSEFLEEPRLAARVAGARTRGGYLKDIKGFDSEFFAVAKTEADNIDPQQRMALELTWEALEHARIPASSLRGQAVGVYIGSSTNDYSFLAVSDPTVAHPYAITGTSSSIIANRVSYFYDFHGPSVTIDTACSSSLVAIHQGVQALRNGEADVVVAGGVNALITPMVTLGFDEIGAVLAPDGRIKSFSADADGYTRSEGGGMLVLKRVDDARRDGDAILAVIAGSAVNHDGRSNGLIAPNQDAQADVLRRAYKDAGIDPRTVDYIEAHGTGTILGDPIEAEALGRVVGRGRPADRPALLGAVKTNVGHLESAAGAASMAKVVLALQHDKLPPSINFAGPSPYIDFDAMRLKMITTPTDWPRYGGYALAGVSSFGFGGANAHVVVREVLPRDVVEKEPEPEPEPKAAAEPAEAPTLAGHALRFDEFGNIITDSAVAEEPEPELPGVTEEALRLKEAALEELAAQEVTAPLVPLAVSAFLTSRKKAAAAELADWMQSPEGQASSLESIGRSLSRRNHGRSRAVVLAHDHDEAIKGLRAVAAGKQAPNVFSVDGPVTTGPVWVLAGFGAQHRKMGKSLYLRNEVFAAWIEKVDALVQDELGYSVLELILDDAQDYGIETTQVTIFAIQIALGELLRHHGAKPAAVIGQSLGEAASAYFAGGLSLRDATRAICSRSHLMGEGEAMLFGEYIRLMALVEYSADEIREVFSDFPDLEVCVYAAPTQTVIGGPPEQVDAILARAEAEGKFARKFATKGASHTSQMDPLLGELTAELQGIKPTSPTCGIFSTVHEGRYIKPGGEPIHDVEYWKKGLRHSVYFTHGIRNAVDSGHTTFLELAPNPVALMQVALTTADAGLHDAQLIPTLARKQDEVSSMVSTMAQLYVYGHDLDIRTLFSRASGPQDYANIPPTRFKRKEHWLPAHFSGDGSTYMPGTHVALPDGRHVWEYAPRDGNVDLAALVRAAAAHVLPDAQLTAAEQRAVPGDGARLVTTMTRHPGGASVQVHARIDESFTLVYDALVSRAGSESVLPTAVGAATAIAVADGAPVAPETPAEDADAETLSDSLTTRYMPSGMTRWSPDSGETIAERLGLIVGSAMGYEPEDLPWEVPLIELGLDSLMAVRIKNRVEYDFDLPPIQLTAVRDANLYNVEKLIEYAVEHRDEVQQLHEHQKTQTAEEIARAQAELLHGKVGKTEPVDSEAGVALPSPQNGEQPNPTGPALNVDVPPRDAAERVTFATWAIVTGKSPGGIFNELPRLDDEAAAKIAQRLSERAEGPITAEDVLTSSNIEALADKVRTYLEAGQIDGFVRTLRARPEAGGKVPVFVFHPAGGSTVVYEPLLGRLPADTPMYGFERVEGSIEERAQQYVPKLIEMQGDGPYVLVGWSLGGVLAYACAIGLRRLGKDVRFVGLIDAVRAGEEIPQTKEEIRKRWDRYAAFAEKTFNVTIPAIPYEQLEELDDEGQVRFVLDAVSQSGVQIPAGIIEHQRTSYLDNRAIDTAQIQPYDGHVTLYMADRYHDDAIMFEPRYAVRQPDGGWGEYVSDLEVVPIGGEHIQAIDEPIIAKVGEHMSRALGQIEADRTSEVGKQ
Format: functional
Set-up: scale not given: in the data most compounds retested in dose-response had high values
With `CCc1ccc(CN2CC[C@@H]3CN(S(C)(=O)=O)CCO[C@@H]3C2)o1` the Percent Effect was -6.54%. With `CCCS(=O)(=O)N1C[C@H]2C[C@H](C(=O)N3CCOCC3)[C@@H](C1)O2` the Percent Effect was -22.9%. Molecule `CC1=CC[C@@H]2CN(C(=O)c3ccc(-c4cc[nH]n4)cc3)C[C@@H]2C1` has a Percent Effect of -21.5%. In the case of `COc1ccc(C(=O)Nc2cccc(SC)c2)c(OC)n1`, the Percent Effect is reported as -19.8%. `CN(C)CC(=O)N1Cc2nc(C(=O)NCc3ccccc3)oc2C1` showed a Percent Effect of 72.3%. `Cc1ccc(-c2noc(CC[C@@H]3CCCN4CCCC[C@H]34)n2)nn1` was tested, and the Percent Effect was -24.6%. Molecule `COCCN1CC(=O)N2CC[C@@H](O)C[C@H]2C1=O` has a Percent Effect of 7.83%. `CC(C)OCc1ncn2c1CN(Cc1cccs1)CCC2` was tested, and the Percent Effect was -19.5%. `CCC1(CC)Cc2ccccc2-c2nc(CN(C)C)nc(O)c21` was tested, and the Percent Effect was -41.1%. `c1ccc(NC[C@@H]2CCC[C@@H]3CN(Cc4cccnc4)C[C@@H]32)nc1` showed a Percent Effect of -17.4%. Molecule `CCc1n[nH]c(SCC(=O)N2C[C@@H]3CC[C@H](C2)N(CC=C(C)C)C3)n1` has a Percent Effect of 4.76%. Molecule `CC1(C)O[C@@](C)([C@H]2CC3(CCN(c4cnccn4)CC3)CO2)CC[C@@H]1O` has a Percent Effect of -3.99%. `CC(C)(C)c1nc(CN(CCC2CCCCC2)CC(N)=O)no1` gave a Percent Effect of 57.2%. `CC(C)C(C)N1Cc2cccc(NCC(=O)N(C)C)c2C1` (stereo not drawn) gave a Percent Effect of -6.55%. With `O=C(NCc1ccccn1)[C@H]1COC[C@H]2CN(C3CCCC3)C[C@H]21` the Percent Effect was -25.1%. Work on `Cc1ccc(CN2C[C@@H]3[C@@H](C(=O)NCC(C)C)CCS(=O)(=O)[C@@H]3C2)cc1` yielded a Percent Effect of -36.5%. Work on `COc1ccc(NC(C)C(=O)N2CCCC2)cn1` (stereo not drawn) yielded a Percent Effect of 67.9%. In the case of `CNS(=O)(=O)c1csc(C(=O)N(C)Cc2ccccc2C)c1`, the Percent Effect is reported as 51.6%. With `Cn1nccc1NC(=O)c1cccc(CN2C[C@H]3CC[C@@H](C2)N3)c1` the Percent Effect was -14.8%. `COC[C@@H]1CC[C@H]2[C@H](CCN2S(=O)(=O)Cc2ccccc2)O1` was tested, and the Percent Effect was -27.3%. `CC(=O)NCCNC(=O)c1sc(-c2ccc(Cl)cc2)nc1C` was tested, and the Percent Effect was -15.5%. `CSCc1ccc(N2CCC(C(O)CC(C)C)CC2)nc1` (stereo not drawn) showed a Percent Effect of 6.3%. Molecule `Cc1cccc(OCc2ccc(C(=O)N3N=CCC3(O)C(F)(F)F)o2)c1` (stereo not drawn) has a Percent Effect of 45.3%. `CC(=O)N1CCCC1c1ccc(-c2c(C)noc2C)cn1` (stereo not drawn) showed a Percent Effect of -29.1%. Molecule `Cc1ccc(-c2nnc([C@H]3CCN(C4CCC4)C3)o2)cc1` has a Percent Effect of 11.8%. `COc1ccc2c(c1)c(-c1nc(C)ncc1CN)cn2C` was tested, and the Percent Effect was -1.61%. Work on `Cc1ccc(C(=O)N2CCO[C@H]3[C@H](OCC4CCOCC4)CC[C@@H]32)o1` yielded a Percent Effect of -6.47%. `COCC(=O)Nc1cnc(N2CCOCC2)nc1` showed a Percent Effect of -16%. With `CC(=O)N1N=C(c2ccco2)OC1C(=O)N(CC(C)C)CC(C)C` (stereo not drawn) the Percent Effect was -6.84%. `c1cnc(N2CCC3(CC2)CC(NCC2CC2)c2ccccc23)nc1` (stereo not drawn) was tested, and the Percent Effect was 2.19%. Work on `O=C(Nc1cnc(N2CCOCC2)nc1)c1ccc(C(F)(F)F)cc1` yielded a Percent Effect of 106%. Molecule `Cc1nccc(N2CC[C@@H]3[C@@H](CCC(=O)N3CCc3ccccc3)C2)n1` has a Percent Effect of -11%. Work on `CN(C)S(=O)(=O)c1ccc(-c2nc(C#N)c(NC3CC3)o2)o1` yielded a Percent Effect of 73.3%. Molecule `CCc1[nH]c2c(CNc3cc(C)nc(NC)n3)cc(C)cc2c1C` has a Percent Effect of 5.91%. For `CN1CCC(NC(=O)c2cc(F)cc(Cl)c2O)C1=O` (stereo not drawn), the Percent Effect was 54%. `Cc1nnc([C@H]2C[C@H]3OCC[C@H]3N(S(=O)(=O)N(C)C)C2)o1` was tested, and the Percent Effect was -28.4%. In the case of `COCC(=O)N1CC[C@@H]2O[C@H](COCc3ccncc3)CC[C@@H]21`, the Percent Effect is reported as -12.9%. `O=C1[C@@H]2CN(c3ncc(Cl)cc3F)C[C@]2(C(=O)O)CN1CC1CC1` was tested, and the Percent Effect was 5.43%. `Cn1ccc(C(=O)N2C[C@@H]3CCN(c4cnccn4)C[C@@H]3C2)n1` was tested, and the Percent Effect was -2.86%. For `COc1ccccc1C(=O)Nc1ccc([C@@H](O)[C@H]2COCC(=O)N2)cc1`, the Percent Effect was 3.39%. Work on `CCOC(=O)[C@]12CCCN(Cc3cccs3)C[C@H]1CN(C(C)C)C2` yielded a Percent Effect of -0.678%. Work on `O=C1CO[C@H]2CN(Cc3cccnc3)C[C@H]2N1` yielded a Percent Effect of 0.623%. `Cc1cc(CN2CC[C@H]3C[C@H](C)O[C@@H]3C2)no1` gave a Percent Effect of -27.6%. Molecule `CSc1ccccc1CN1C[C@H]2C(=O)N(CC3CC3)C[C@@]2(C(=O)O)C1` has a Percent Effect of -23%. Work on `CNC(=O)N1C[C@H]2N(c3ncccn3)CCC[C@@]2(C(=O)NCC2CC2)C1` yielded a Percent Effect of -22%. Work on `CCN(CC)[C@@H]1CN(Cc2cnn(C)c2)[C@@H]2COC[C@H]12` yielded a Percent Effect of -19.3%. For `Cn1ccnc1CN1CCN(CC2CC2)[C@@H]2CS(=O)(=O)C[C@@H]21`, the Percent Effect was -9.98%. Work on `Cn1ccc(C(=O)NC2CCN(c3ncccn3)CC2)cc1=O` yielded a Percent Effect of 71.3%. For `Cn1ccnc1CN1CC[C@@H]2[C@@H](CCC(=O)N2CCc2c[nH]cn2)C1`, the Percent Effect was -26.1%. `c1cncc(CO[C@H]2CC[C@H]3[C@@H]2OCCN3C2CCOCC2)c1` showed a Percent Effect of 2.72%. Work on `CCc1noc(Cn2c(=O)c3c(C(F)(F)F)cc(C)nc3n2C)n1` yielded a Percent Effect of 64.5%. With `CCC[C@H]1CN(S(C)(=O)=O)C[C@@H]1NC(=O)c1ccc(COC)cc1` the Percent Effect was 125%. With `Cc1nc(CNC(=O)N2CCN(c3ccc(Cl)cn3)CC2)no1` the Percent Effect was 7.54%. For `Nc1cc(C(=O)NCC2CCN(Cc3ccncc3F)C2)ccn1` (stereo not drawn), the Percent Effect was 141%. For `Cc1n[nH]c(C)c1CCC(=O)NCC1(O)CCN(c2ccccn2)C1` (stereo not drawn), the Percent Effect was 61.1%. `O=C1CC(c2cccc(Cl)c2)c2snc(C(=O)O)c2N1` (stereo not drawn) showed a Percent Effect of -0.952%. For `O=C(NC[C@]12COC[C@H]1CN(Cc1ccncc1)C2)c1ccno1`, the Percent Effect was -9.3%. For `CCN(CC)C(=O)c1cc(C2CCCN2C)ccn1` (stereo not drawn), the Percent Effect was 88.5%. `COc1cccc(CN2CCC3(CCN(c4ncc(C)cn4)CC3)C2)c1` gave a Percent Effect of 66.7%. `CCCOc1cccc(NS(=O)(=O)c2cc(C(=O)O)cs2)c1` gave a Percent Effect of 40.8%. For `Cc1cccc(-c2ccc(C(=O)NCCN(C)C3CC3)c(=O)[nH]2)c1`, the Percent Effect was -29.9%. Molecule `Nc1nccc(N2CCCC(CO)(CCOc3ccccc3)C2)n1` (stereo not drawn) has a Percent Effect of -23.1%. In the case of `NC(=O)C1CCN(C(=O)NCc2ccc3c(c2)OCCO3)CC1`, the Percent Effect is reported as -21.9%. With `COc1cccc(-c2ccnc3nc(N4CCCCC4)[nH]c(=O)c23)c1` the Percent Effect was -83.6%. With `OCCCNc1nc(O)c2c(n1)-c1ccccc1CC21CCCCC1` the Percent Effect was 13.8%. `CCOc1c(Cl)cc(/C=C/c2ncc(C(=O)O)s2)cc1OC` gave a Percent Effect of 23.8%. In the case of `CC(C)(C)Nc1nc(-c2cccnc2)c(-c2ccnc(NCCO)n2)s1`, the Percent Effect is reported as 121%. `CN(C)S(=O)(=O)N1C[C@@H]2CC[C@H](C1)N(C/C=C/c1ccc(F)cc1)C2` was tested, and the Percent Effect was -0.937%. With `Cc1cc(CN2C[C@H]3CCC[C@@]3(COCc3csc(C)n3)C2)no1` the Percent Effect was -42.7%. `CC(C)(C)c1nc(CNc2ccccc2SCCC(N)=O)cs1` gave a Percent Effect of 6.99%. For `CN1C(=O)[C@H]2CC[C@@H]1CN(c1ncnc3ccsc13)C2`, the Percent Effect was 38.1%. Work on `Cc1ccc(C(=O)N2CCN(c3ncnc4nc(N)ccc34)CC2)cc1` yielded a Percent Effect of -11.7%. With `CC(C)C(=O)N1CCC(n2nc(-c3ccco3)ccc2=O)CC1` the Percent Effect was 0.602%. With `Cc1noc([C@@H]2C[C@H]3OCC[C@H]3N(S(=O)(=O)c3cccnc3)C2)n1` the Percent Effect was 56.3%. `O=C(O)Cn1nc(C2CC2)c2c(-c3cccs3)ccnc21` was tested, and the Percent Effect was 46.3%. `COCCN1C(=O)[C@]2(CC[C@@H]3CN(C(=O)NCC(C)C)C[C@@H]32)N=C1C` was tested, and the Percent Effect was -6.17%. `c1ccc(CCCN2CC[C@H](c3nnc(-c4ccccc4)o3)C2)cc1` was tested, and the Percent Effect was 96.4%. `COc1ccc(-c2ccnc3nc(N4CCCCC4)[nH]c(=O)c23)cc1` gave a Percent Effect of 75%. `O=C1CC(c2ccco2)c2sc(C(=O)O)c(-c3ccccc3)c2N1` (stereo not drawn) showed a Percent Effect of 65.6%. `O=C(c1ccco1)N1CC[C@@H]2O[C@H](COCCN3CCCC3)CC[C@@H]21` showed a Percent Effect of -19.5%. Work on `O=C(c1ccc(-n2cc(Br)cn2)cc1)N1CCN(c2cnccn2)CC1` yielded a Percent Effect of 81.5%. `c1coc(CN2C[C@@H]3OCCN(CCN4CCCC4)[C@@H]3C2)c1` gave a Percent Effect of -17.4%. `CCC(CNc1ncnc2oc(C)nc12)Cc1ccccc1` (stereo not drawn) was tested, and the Percent Effect was -13.8%. In the case of `Cc1cc(C)n(-c2nc(C(=O)NCCS(=O)(=O)N3CCCCC3)cs2)n1`, the Percent Effect is reported as 16%. In the case of `Cc1ccc(N2C[C@@H]3OCCN(CC4CC4)[C@@H]3C2)nn1`, the Percent Effect is reported as 0.27%. In the case of `CC(C)COC1CC2(CCN(C(=O)Cc3ccccn3)CC2)C1`, the Percent Effect is reported as 0.268%. `CN(C)c1ccc(C(=O)N2CCN(C(=O)N3CCCCC3)CC2)nn1` was tested, and the Percent Effect was 65.3%. `Cn1ccnc1CN1CCN(Cc2ccncc2)[C@@H]2CS(=O)(=O)C[C@@H]21` gave a Percent Effect of -14%. With `CCn1nc(C)cc1C(=O)N1C[C@@H]2C[C@@H](c3nnc(C)[nH]3)O[C@@H]2C1` the Percent Effect was -31.5%. For `Cn1ccnc1C(=O)N1C[C@@H]2CCN(c3cnccn3)C[C@@H]2C1`, the Percent Effect was 124%. Molecule `O=C(c1ccoc1)N1CC[C@@H]2O[C@@H](COCc3ccncc3)CC[C@@H]21` has a Percent Effect of -10.6%. With `COc1cccc(CN2CCC3(CC2)CCN(c2ncc(C)cn2)C3)c1` the Percent Effect was -24.2%. Molecule `CC(O)CN1CCC(CNCc2cccc(C(=O)N(C)C)c2)CC1` (stereo not drawn) has a Percent Effect of -0.155%. Work on `Cc1ccccc1CN1CC[C@H]2C[C@H](C(=O)N(C)C)O[C@H]2C1` yielded a Percent Effect of -13.3%. With `Cc1cccc(-n2nnnc2C(C)(C)Nc2ccccc2C)c1` the Percent Effect was 71.2%. In the case of `COc1cc(N2C[C@@H]3COC[C@]3(COCc3ccncc3)C2)ncn1`, the Percent Effect is reported as -5.91%. `Cc1cccc(N2CC[C@@H]3CN(C(=O)c4ccco4)CCO[C@@H]3C2)n1` was tested, and the Percent Effect was -34.3%. `CC(=O)c1ccc(N2CCC(CO)(CCOc3ccccc3)CC2)nc1` gave a Percent Effect of 8.13%. In the case of `O=c1[nH]c2cc3c(cc2cc1CN1CCCC1c1ccccn1)CCC3` (stereo not drawn), the Percent Effect is reported as -17.3%. With `CC1CCc2nc(O)c(C(=O)NCCN(C)C)cc2C1` (stereo not drawn) the Percent Effect was -47.6%. `CCCn1ncc(C(=O)N2CCCC(OCc3ccccn3)C2)c1C` (stereo not drawn) showed a Percent Effect of -15.6%. Molecule `C1CC(N2C[C@@H]3COC[C@]3(COCC3CCOCC3)C2)C1` has a Percent Effect of -9.77%. With `Cc1ccc(N2CCCC3(COCCN(c4nccs4)C3)C2)nn1` (stereo not drawn) the Percent Effect was -10.9%. For `CCCn1c(N2CCCCC2)nc2c(C)nn(C)c2c1=O`, the Percent Effect was 14%. In the case of `COc1ccccc1N1CCC(CNCc2cccc(OC)c2OC)C1` (stereo not drawn), the Percent Effect is reported as -8.68%. `CC(C)(O)CCc1cccc(C(=O)N[C@@H](CO)C(N)=O)c1` showed a Percent Effect of 10.3%. In the case of `Cn1nc(C2CCCN(Cc3cccs3)C2)c2nccnc21` (stereo not drawn), the Percent Effect is reported as 13%. With `N#Cc1cc2c(=O)n(CC(O)C(F)(F)F)ccc2[nH]c1=O` (stereo not drawn) the Percent Effect was -25.1%.
